Screening results from PubChem.
rRNA inh HTS – inhibits bacterial ribosomal RNA function over humanized ribosomes; E. coli WT GFP vs humanized-ribosome RFP mutants, fluorescence, 24 h; active compounds read low; DMSO median 0, no signal -100; GFP signal change (wild-type ribosome), % (no concentration beside the values); 350,000 tested, 1.6% active;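 active = significant combined selectivity score with lowered wild-type GFP, culture density cut under 30%, mutant RFP and density less affected; inactive = any of these conditions unmet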
PGC1a acetyl inh – lowers PGC1a acetylation signal in U2OS cells | 350,000 tested, 0.17% active | inhibition, % at 15.6 µM | AID 651687 | AlphaScreen anti-acetyl-lysine; with virally co-expressed GCN5 acetyltransferase;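 active = every replicate shows inhibition of at least 40%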
CaV13 ICDI inh – Primary screen for inhibitors of IQ motif and Ca2+-dependent inactivation inhibitor domain binding in CACNA1D, Förster resonance energy transfer in living cells, …. inhibition, % at 12.3 µM. 340,000 tested, 0.098% active. HEK cells, CFP/YFP FRET ICDI-IQ, plate reader, 10 min; percent FRET-ratio fall versus neutral wells;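 active = mean replicate inhibition of at least 30% and at least 1% of replicates passing that level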
ERAP1 inh – inhibitors of human ERAP1 aminopeptidase; Q9NZ08; recombinant ERAP1, Leu-AMC fluorescence, 60 min; inhibition, % at 10.7 µM; 340,000 tested, 0.15% active; AID 652197;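 active = mean replicate inhibition of at least 30%, or all replicates individually reaching that 30% level; inactive = mean below 30% and not every replicate reaching it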
Target sequence (Q9NZ08 whole entry, looked up): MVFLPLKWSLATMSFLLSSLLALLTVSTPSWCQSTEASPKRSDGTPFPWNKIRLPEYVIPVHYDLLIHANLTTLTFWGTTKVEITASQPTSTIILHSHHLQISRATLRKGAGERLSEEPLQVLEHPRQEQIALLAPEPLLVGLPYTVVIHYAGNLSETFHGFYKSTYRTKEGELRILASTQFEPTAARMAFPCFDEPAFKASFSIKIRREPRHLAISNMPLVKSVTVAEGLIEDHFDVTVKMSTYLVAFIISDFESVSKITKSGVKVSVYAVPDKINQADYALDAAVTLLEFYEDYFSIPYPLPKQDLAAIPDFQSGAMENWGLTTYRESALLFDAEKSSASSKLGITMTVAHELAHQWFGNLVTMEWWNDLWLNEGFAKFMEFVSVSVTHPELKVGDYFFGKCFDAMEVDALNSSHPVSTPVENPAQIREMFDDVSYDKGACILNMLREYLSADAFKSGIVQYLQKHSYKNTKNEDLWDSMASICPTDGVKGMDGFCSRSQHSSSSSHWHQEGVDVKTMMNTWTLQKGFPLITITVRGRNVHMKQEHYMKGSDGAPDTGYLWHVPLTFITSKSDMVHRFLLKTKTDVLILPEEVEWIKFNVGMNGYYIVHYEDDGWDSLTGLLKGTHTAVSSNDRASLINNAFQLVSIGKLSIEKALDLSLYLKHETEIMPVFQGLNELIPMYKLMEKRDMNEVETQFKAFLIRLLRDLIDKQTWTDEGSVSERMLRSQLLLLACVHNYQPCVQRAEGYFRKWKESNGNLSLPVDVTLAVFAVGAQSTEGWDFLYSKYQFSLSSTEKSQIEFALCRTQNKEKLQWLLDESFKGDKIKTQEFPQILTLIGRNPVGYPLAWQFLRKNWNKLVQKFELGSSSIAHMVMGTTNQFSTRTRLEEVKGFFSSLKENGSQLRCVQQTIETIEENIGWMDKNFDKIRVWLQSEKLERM
DENV2 CPE rescue – inhibitors of DENV2 cytopathic effect. AID 651640. DENV2-infected cells, cytopathic effect rescue, plate reader. CPE inhibition, % at 9.99 µM. 350,000 tested, 1.7% active; in the data active = CPE inhibition above about 20%, passing the limit was not always enough; tested in BHK-21 cells
GSIS activator – GLuc luminescence reporter in INS-1E cells, primary screen for activators of glucose-dependent secretion of insulin; INS-1E GLuc reporter insulin secretion, 2-3 h; activation, % at 16.6 µM; 370,000 tested, 0.61% active;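 active = lowest replicate activation of at least 40%, so every replicate reaches that level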
Large screens that a line does not name were inactive; ! = repeats disagree. An excerpt weighted towards active compounds, which were near 3.2% of everything screened.

C[C@@H]1CCC[C@]2(O[C@@H](CCO)C[C@@H](O)[C@@H]2O)O1	DENV2 CPE rescue 34
COc1cccc(/C=N/NC(=O)c2[nH]nc3c2CCc2ccccc2-3)c1	rRNA inh HTS -37
C[C@H](CO)N1C[C@H](C)[C@H](CN(C)S(=O)(=O)c2ccc(C#N)cc2)Oc2ncc(-c3ccc(F)cc3)cc2C1=O	none (no result: CaV13 ICDI inh)
COCc1cn(CC[C@@H]2CC[C@@H](NC(=O)CCN3CCCCC3)[C@H](CO)O2)nn1	none (no result: CaV13 ICDI inh)
Cc1cccc(S(=O)(=O)N2C[C@@H]3[C@H](c4ccccc42)[C@H](CO)N3Cc2cccnc2)c1	none (no result: CaV13 ICDI inh)
[C-]#[N+][C@H](O[C@@H]1O[C@H](CO)[C@@H](O)[C@H](O)[C@H]1O)c1ccccc1	none (no result: CaV13 ICDI inh)
C[C@@H]1CCCCO[C@H](CN(C)C(=O)c2ccncc2)[C@@H](C)CN([C@@H](C)CO)C(=O)c2cc(NC(=O)NC3CCCCC3)ccc2O1	none (no result: CaV13 ICDI inh, ERAP1 inh)
COc1cccc(S(=O)(=O)N2CC[C@@H]3[C@H]2c2cc(C#Cc4cccnc4)ccc2N(C)[C@H]3CO)c1	none (no result: CaV13 ICDI inh, ERAP1 inh)
COc1ccc2c3c([nH]c2c1)[C@@H](CO)N(C(=O)Nc1ccc(F)cc1)CC31CN(C(=O)c2ccccc2F)C1	none (no result: CaV13 ICDI inh)
CN(C)/C=N/c1c(C#N)cnn1-c1ncnc2sc(-c3ccccc3)cc12	GSIS activator 74 (no result: PGC1a acetyl inh, DENV2 CPE rescue)
O=C1CCN(c2ncccc2[N+](=O)[O-])CC1	none (no result: PGC1a acetyl inh)
O=C(Nc1ccc(Br)cc1Br)C1CC(=O)N(Cc2ccccc2)C1 (stereo unspecified)	rRNA inh HTS -34
Cc1ccc(CN(C)c2ccc(S(=O)(=O)N3CCCC3)cn2)cc1	DENV2 CPE rescue 24.7
COc1ccc(CN(C)C[C@@H]2Oc3ccc(NC(=O)CCN4CCOCC4)cc3CC(=O)N([C@@H](C)CO)C[C@H]2C)cc1	none (no result: CaV13 ICDI inh)
Cc1nc2c(C)cccn2c1/C(O)=C1\C(=O)C(=O)N(CCN(C)C)C1c1cccs1 (stereo unspecified)	rRNA inh HTS -26 (no result: ERAP1 inh)
CCCCCSc1nncc(=O)[nH]1	none (no result: rRNA inh HTS, ERAP1 inh, DENV2 CPE rescue, GSIS activator)
CC(C)NC(=O)N(C)C[C@H]1Oc2ncc(C#CC3(O)CCCC3)cc2C(=O)N([C@@H](C)CO)C[C@@H]1C	DENV2 CPE rescue 32 (no result: CaV13 ICDI inh)
COc1ccc2sc3c(=O)[nH]c4ccccc4c3c2c1	GSIS activator 103 (no result: rRNA inh HTS, CaV13 ICDI inh, ERAP1 inh, DENV2 CPE rescue)
COC(=O)c1sccc1NC(=O)COc1ccc(Cl)cc1Cl	GSIS activator 61 (no result: rRNA inh HTS, PGC1a acetyl inh, ERAP1 inh, DENV2 CPE rescue)
Cc1ccc(S(=O)(=O)NCCOc2nc(N(C)C)nc(N(C)C)n2)cc1	none
C[C@H](CO)N1C[C@H](C)[C@@H](CN(C)C(=O)Nc2ccc(C(F)(F)F)cc2)Oc2c(NC(=O)C3CCCCC3)cccc2C1=O	DENV2 CPE rescue 22.1!
Oc1c(Cl)cc(Cl)cc1/C=N/NC(=S)NC1CC2C=CC1C2 (stereo unspecified)	rRNA inh HTS -31
COc1ccc2oc(C(=O)Nc3nnc(C)s3)c(C)c2c1	GSIS activator 52.7
CCCC#Cc1ccc2c(c1)[C@H]1[C@H](CCN1S(=O)(=O)c1cn(C)cn1)[C@H](CO)N2	DENV2 CPE rescue 65.0 (no result: CaV13 ICDI inh)
C[C@H](CO)N1C[C@H](C)[C@H](CN(C)C(=O)Nc2ccccc2)Oc2ccc(NS(=O)(=O)c3cn(C)cn3)cc2C1=O	none (no result: CaV13 ICDI inh)
Cc1cc(C(c2ccc(O)cc2)c2cc(C)c(O)cc2C)c(C)cc1O	rRNA inh HTS -37
O=C(C[C@@H]1CC[C@H](NC(=O)Cc2ccccn2)[C@@H](CO)O1)NCCc1ccncc1	none (no result: CaV13 ICDI inh, ERAP1 inh, DENV2 CPE rescue)
C[C@H](NC(=O)C[C@H]1C[C@H]2c3cc(NC(=O)C4CCC4)ccc3O[C@H]2[C@H](CO)O1)c1ccccc1	none (no result: CaV13 ICDI inh)
O=C([C@H]1[C@H](CO)[C@H]2Cn3c(cccc3=O)[C@@H]1N2Cc1cccc(Cl)c1)N1CCCCC1	DENV2 CPE rescue 34 (no result: PGC1a acetyl inh, CaV13 ICDI inh)
O=C(Nc1ccc2c(c1)[C@@H]1C[C@@H](CC(=O)N3CCCCC3)O[C@@H](CO)[C@@H]1O2)C1CCOCC1	none (no result: CaV13 ICDI inh)
Cc1noc(C)c1NC(=O)N(C)C[C@@H]1Oc2ccc(NC(=O)C3CC3)cc2C(=O)N([C@@H](C)CO)C[C@H]1C	none (no result: CaV13 ICDI inh)
CCN1CCN(c2ccc(S(=O)(=O)N3CCCCC3)cc2NC(=O)c2ccc(C)c(C)c2)CC1	DENV2 CPE rescue 38
CC(C)(C)[S@@](=O)N1Cc2cc(C(=O)N3CCCCC3)nc(-c3cccc(Br)c3)c2[C@H]1CCO	none (no result: PGC1a acetyl inh, CaV13 ICDI inh)
COc1cccc(NC(=O)CN(C)CC(=O)Nc2cccc(C(F)(F)F)c2)c1	none
Cc1ccc(S(=O)(=O)N(C)C[C@H]2Oc3ncc(C#CC4(O)CCCC4)cc3C(=O)N([C@H](C)CO)C[C@H]2C)cc1	DENV2 CPE rescue 21 (no result: CaV13 ICDI inh)
O=C(Cc1ccc(Cl)cc1)NCCS(=O)(=O)N1CCN(c2ccccc2F)CC1	none (no result: PGC1a acetyl inh)
O=C(Oc1ccc(/C=N/O)cc1)c1ccccc1Cl	rRNA inh HTS -29 (no result: PGC1a acetyl inh)
OC[C@H]1[C@@H](c2ccccc2)C2(CN(Cc3ccccc3)C2)N1Cc1ccncc1	none (no result: PGC1a acetyl inh, CaV13 ICDI inh)
C[C@@H]1CN([C@@H](C)CO)S(=O)(=O)c2ccc(C#CC3(O)CCCC3)cc2O[C@@H]1CN(C)C(=O)c1ccncc1	DENV2 CPE rescue inconclusive (no result: CaV13 ICDI inh)
CN(C)c1ccc(C#Cc2ccc3cc(CCCO)oc(=O)c3c2)cc1	DENV2 CPE rescue 78
Cc1noc(C)c1NC(=O)Nc1ccc2c(c1)C(=O)N([C@@H](C)CO)C[C@@H](C)[C@H](CN(C)C(=O)Nc1ccc3c(c1)OCO3)O2	none (no result: CaV13 ICDI inh)
O=C(Nc1cccc(N2C(=O)C=CC2=O)c1)c1cccs1	ERAP1 inh 33
CC1=NN(c2ccc(C)c(C)c2)C(=O)/C1=C\C=C\c1ccc([N+](=O)[O-])o1	PGC1a acetyl inh 59 (no result: rRNA inh HTS)
COc1ccccc1-c1ccc2n(c1=O)C[C@@H]1[C@@H](CO)[C@H](C(=O)N3CCCCC3)[C@H]2N1CC1CC1	none (no result: PGC1a acetyl inh, CaV13 ICDI inh)
CCOc1ncccc1C(=O)Nc1ccc(S(=O)(=O)NC2=NCCCCC2)cc1	none
CCCSc1ccc([C@@H]2[C@H]3C(=O)N(CC)C(=O)[C@H]3[C@]3(C(=O)OC)CCCN23)cc1OC	DENV2 CPE rescue 102.2 (no result: PGC1a acetyl inh, GSIS activator)
C[C@@H]1CCCCO[C@@H](CN(C)C(=O)Nc2ccc(C(F)(F)F)cc2)[C@H](C)CN([C@@H](C)CO)C(=O)c2cc(NC(=O)c3ccncc3)ccc2O1	DENV2 CPE rescue 75.9 (no result: CaV13 ICDI inh)
